Laboratory results as given in PubChem BioAssay (EPA / NIEHS).
Several values for one entry are separate records, joined by “and”; a condition that tells them apart may be missing. Identical values can stand only once. The source holds several records for some structures; these can differ, active in one and inactive in another. Activity calls are given as the source filed them. The calls were made as follows: active = hit-call score of the fitted dose curve at least 0.9, where 1 is the maximum; inactive = score below 0.9.

What was measured:
[1] = ATG_CRE_CIS: Attagene CIS-FACTORIAL HepG2 Assay for human cAMP Responsive Element (CRE) binding protein 3 (AID 2282926); conditions: HepG2 CRE cis-reporter, Attagene multiplexed mRNA; actives raise or lower the signal
Summary of the method: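 HepG2 cells transiently transfected with cis-element-driven multiple reporter transcription units; CRE reporter mRNA measured 24 h after dosing by RT-PCR, 6-FAM labelling, HpaI digestion and capillary electrophoresis. Bidirectional fit versus DMSO baseline.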

[2] = biological target: CCAAT/enhancer-binding protein beta (Homo sapiens) (UniProt P17676); experiment: ATG_C_EBP_CIS: Attagene CIS-FACTORIAL HepG2 Assay for human CCAAT/Enhancer Binding Protein (C/EBP) beta (AID 2282927); conditions: HepG2 Attagene cis-factorial transcription factor reporter; actives raise or lower the signal
Summary of the method: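 Changes in reporter mRNA, rather than exogenous chimeric receptor activity, reflect native C/EBP signalling in transfected HepG2 cells dosed for 24 h; transcripts are detected by RT-PCR and capillary electrophoresis.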

[3] = ATG_CMV_CIS: Attagene CIS-FACTORIAL HepG2 Assay for human CMV (Internal Marker) (AID 2282928); conditions: HepG2 CMV promoter reporter, transcription factor profiling; actives raise or lower the signal;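 also: endpoint acts as a background internal control marker rather than a target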
Summary of the method: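 CMV internal-marker background readout in transiently transfected HepG2 cells bearing cis-regulated reporter units. Reporter mRNA is measured 24 h after dosing by RT-PCR and capillary electrophoresis, with bidirectional fitting against DMSO.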

[4] = ATG_DR4_LXR_CIS: Attagene CIS-FACTORIAL HepG2 Assay for human Liver X Receptor (LXR), DR4 submotif (AID 2282929); conditions: HepG2 Attagene DR4 cis-reporter, mRNA transcription; AC50: actives raise or lower the signal unless noted; outcome: actives raise or lower the signal unless noted
Summary of the method: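 Endogenous factor activity at a DR4 cis-element is read as reporter mRNA in transiently transfected HepG2 cells. Exposure lasts 24 h; transcripts are amplified, fluorescently labelled and sized by capillary electrophoresis, with DMSO as baseline.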

[5] = biological target: Aryl hydrocarbon receptor (Homo sapiens) (UniProt P35869); experiment: ATG_Ahr_CIS: Attagene CIS-FACTORIAL HepG2 Assay for human Aryl Hydrocarbon Receptor (Ahr) (AID 2282930); conditions: HepG2 AhR cis-factorial reporter transcription; actives raise or lower the signal
Summary of the method: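 HepG2, transient MRTU (cis) transfection, 24 h exposure. RNA → cDNA → PCR → 6-FAM primer extension → HpaI 2 h 37 C → CE. Fit: bidirectional, DMSO baseline.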

[6] = ATG_AP_1_CIS: Attagene CIS-FACTORIAL HepG2 Assay for human Activator Protein 1 (AP-1) (AID 2282931); conditions: HepG2 Attagene cis-factorial AP-1 reporter mRNA; actives raise or lower the signal
Summary of the method: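 Fluorescence of labelled PCR fragments separated by capillary electrophoresis gives reporter mRNA levels. HepG2 with transfected cis-regulated reporter units, 24 h exposure; DMSO serves as baseline for bidirectional curve fits.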

[7] = ATG_AP_2_CIS: Attagene CIS-FACTORIAL HepG2 Assay for human Activator Protein 2 (AP-2) (AID 2282932); conditions: HepG2 AP-2 cis-reporter, Attagene transcription factor profiling; AC50: actives raise or lower the signal unless noted; outcome: actives raise or lower the signal unless noted
Summary of the method: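 HepG2, transient MRTU transfection, cis-regulated reporters; 24 h compound exposure; RNA isolated, RT-PCR, 6-FAM labelling, HpaI digest, CE fluorescence. DMSO = negative control/baseline, bidirectional fit.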

[8] = ATG_BRE_CIS: Attagene CIS-FACTORIAL HepG2 Assay for human Bone Morphogenetic Protein (BMP) Response Element (BRE) (AID 2282933); conditions: HepG2 BMP response element reporter, Attagene transcription factor profiling; actives raise or lower the signal
Summary of the method: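 Multiplexed cis-reporter assay, HepG2, 24 h exposure. mRNA from reporter units quantified via RT-PCR/CE; DMSO baseline; bidirectional curve fit.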

[9] = biological target: Retinoic acid receptor alpha (Homo sapiens) (UniProt P10276); experiment: ATG_DR5_RAR_CIS: Attagene CIS-FACTORIAL HepG2 Assay for human Retinoic Acid Receptor Alpha (RARE), DR5 submotif (AID 2282934); conditions: HepG2 Attagene cis-factorial RARE DR5 reporter, mRNA; actives raise or lower the signal;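 as to AC50: reporter responds to endogenous RAR alpha beta and gamma in HepG2 not RARA alone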
Summary of the method: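 HepG2, transient cis-reporter transfection, 24 h exposure. mRNA readout: RT-PCR, FAM label, HpaI cut, capillary electrophoresis. DMSO baseline, gain/loss fitting.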

[10] = biological target: Transcription factor E2F1 (Homo sapiens) (UniProt Q01094); experiment: ATG_E2F_CIS: Attagene CIS-FACTORIAL HepG2 Assay for human E2F Transcription Factor 1 (AID 2282935); conditions: HepG2 Attagene cis-reporter, E2F reporter RNA transcripts; actives raise or lower the signal
Summary of the method: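 Cis-element reporter mRNA induction in transiently transfected HepG2, 24 h exposure. Activity fitted in both directions relative to DMSO negative control.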

[11] = ATG_E_Box_CIS: Attagene CIS-FACTORIAL HepG2 Assay for human Enhancer Box (E-box) (AID 2282936); conditions: HepG2 E-box cis-reporter transcription, actives raise or lower the signal
Summary of the method: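 Cells: HepG2 (human liver), transient MRTU transfection. Exposure 24 h. RNA → oligo(dT) RT → PCR → 6-FAM label → HpaI → CE. Activity fitted both directions relative to DMSO.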

[12] = ATG_M_61_CIS: Attagene CIS-FACTORIAL HepG2 Assay for M61 Transcription Factor (Internal Marker) (AID 2282937); conditions: HepG2 Attagene CIS-FACTORIAL M61 internal marker reporter; actives raise or lower the signal
Summary of the method: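 This endpoint serves as an internal background control within a multiplexed HepG2 cis-reporter panel. Cells are exposed for 24 h; reporter mRNA is amplified, fluorescently labelled and sized by capillary electrophoresis, with DMSO as negative control.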

Measured: AC50

Sequence of Transcription factor E2F1 (Homo sapiens) (Q01094 whole entry, looked up): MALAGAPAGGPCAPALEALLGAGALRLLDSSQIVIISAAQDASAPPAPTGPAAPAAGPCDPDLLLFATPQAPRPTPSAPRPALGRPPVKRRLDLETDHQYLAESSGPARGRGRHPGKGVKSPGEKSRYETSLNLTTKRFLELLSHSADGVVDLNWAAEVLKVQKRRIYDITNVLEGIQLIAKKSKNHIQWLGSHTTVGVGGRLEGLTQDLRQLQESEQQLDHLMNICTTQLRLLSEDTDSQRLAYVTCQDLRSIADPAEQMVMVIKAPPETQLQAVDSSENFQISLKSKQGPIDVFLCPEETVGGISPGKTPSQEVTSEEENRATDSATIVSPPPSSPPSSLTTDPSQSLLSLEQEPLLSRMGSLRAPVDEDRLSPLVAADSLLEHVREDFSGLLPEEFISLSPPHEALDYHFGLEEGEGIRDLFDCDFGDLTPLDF
Sequence of CCAAT/enhancer-binding protein beta (Homo sapiens) (P17676 whole entry, looked up): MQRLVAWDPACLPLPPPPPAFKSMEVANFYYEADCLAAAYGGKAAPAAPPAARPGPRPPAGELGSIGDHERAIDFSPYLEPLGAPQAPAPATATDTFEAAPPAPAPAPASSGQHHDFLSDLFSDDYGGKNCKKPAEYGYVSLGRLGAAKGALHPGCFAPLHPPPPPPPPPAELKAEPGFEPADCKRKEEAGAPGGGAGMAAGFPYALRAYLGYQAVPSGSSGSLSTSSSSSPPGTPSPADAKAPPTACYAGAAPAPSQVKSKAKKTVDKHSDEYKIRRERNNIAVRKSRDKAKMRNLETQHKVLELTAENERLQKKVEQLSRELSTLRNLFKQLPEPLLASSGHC
Sequence of Aryl hydrocarbon receptor (Homo sapiens) (P35869 whole entry, looked up): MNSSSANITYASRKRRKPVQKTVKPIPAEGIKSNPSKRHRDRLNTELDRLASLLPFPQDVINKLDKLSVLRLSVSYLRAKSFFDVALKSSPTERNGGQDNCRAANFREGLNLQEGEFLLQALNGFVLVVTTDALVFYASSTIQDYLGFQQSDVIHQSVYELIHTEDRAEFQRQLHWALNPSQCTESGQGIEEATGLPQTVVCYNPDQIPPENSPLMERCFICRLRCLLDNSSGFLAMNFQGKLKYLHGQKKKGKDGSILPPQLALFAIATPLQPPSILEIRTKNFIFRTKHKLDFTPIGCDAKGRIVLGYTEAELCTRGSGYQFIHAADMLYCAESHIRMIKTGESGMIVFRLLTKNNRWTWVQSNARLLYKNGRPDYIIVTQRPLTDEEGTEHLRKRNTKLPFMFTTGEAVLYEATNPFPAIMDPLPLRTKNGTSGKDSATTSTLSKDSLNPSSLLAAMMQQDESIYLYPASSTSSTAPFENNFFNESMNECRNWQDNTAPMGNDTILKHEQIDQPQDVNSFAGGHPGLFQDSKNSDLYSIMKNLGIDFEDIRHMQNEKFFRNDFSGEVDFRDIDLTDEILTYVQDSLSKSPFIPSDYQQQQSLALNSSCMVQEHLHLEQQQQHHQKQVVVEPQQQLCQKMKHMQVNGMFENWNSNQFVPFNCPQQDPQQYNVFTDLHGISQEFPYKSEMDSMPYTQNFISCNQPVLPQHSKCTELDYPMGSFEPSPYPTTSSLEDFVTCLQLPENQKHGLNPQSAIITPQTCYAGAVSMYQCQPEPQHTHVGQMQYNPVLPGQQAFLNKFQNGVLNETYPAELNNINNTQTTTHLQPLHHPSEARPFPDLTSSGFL
Sequence of Retinoic acid receptor alpha (Homo sapiens) (P10276 whole entry, looked up): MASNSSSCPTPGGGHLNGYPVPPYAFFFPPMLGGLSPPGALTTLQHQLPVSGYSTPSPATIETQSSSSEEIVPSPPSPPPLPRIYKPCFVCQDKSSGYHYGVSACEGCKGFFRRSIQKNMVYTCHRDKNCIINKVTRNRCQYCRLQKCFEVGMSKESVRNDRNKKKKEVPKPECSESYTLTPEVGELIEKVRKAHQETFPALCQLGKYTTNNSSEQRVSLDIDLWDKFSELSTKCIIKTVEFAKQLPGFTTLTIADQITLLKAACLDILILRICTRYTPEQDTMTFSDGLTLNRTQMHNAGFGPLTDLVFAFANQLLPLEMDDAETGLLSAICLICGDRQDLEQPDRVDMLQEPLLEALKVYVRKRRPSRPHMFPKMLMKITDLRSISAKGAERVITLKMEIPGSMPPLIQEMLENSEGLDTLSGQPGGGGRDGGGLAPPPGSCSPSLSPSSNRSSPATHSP

O=C(O)CN(CCCN(CC(=O)O)CC(=O)O)CC(=O)O
inactive: [1] | [2] | [3] | [5] | [6] | [7] | [8] | [9] | [10] | [11] | [12]
active: [4] 6.63 µM

O=S(=O)(c1ccc(OCc2ccccc2)cc1)c1ccccc1O
inactive: [6] | [7] | [8] | [10] | [11] | [12]
active: [1] 14.9 µM | [2] 23.1 µM | [3] 51.6 µM | [4] 33.4 µM | [5] 46.8 µM | [9] 31.7 µM

CC(C)[C@@H]1CC[C@@H](C)C[C@H]1O
inactive: [1] | [2] | [3] | [4] | [5] | [6] | [7] | [8] | [9] | [10] | [11] | [12]

CC1CNCC(C)O1 (stereo not drawn)
inactive: [1] | [2] | [3] | [4] | [5] | [6] | [7] | [8] | [9] | [10] | [11] | [12]

CC1CCC(C(=O)O)CC1 (stereo not drawn)
inactive: [1] | [2] | [3] | [4] | [5] | [6] | [7] | [8] | [9] | [10] | [11] | [12]

O=C1Cc2ccccc2N1c1c(Cl)cccc1Cl
active: [4] 66.4 µM | [8] 100 µM
inactive: [1] | [2] | [3] | [5] | [7] | [9] | [10] | [11] | [12]

CC(C)(c1ccc(Oc2ccc(N)cc2)cc1)c1ccc(Oc2ccc(N)cc2)cc1
inactive: [1] | [2] | [3] | [4] | [5] | [6] | [8] | [9] | [10] | [11] | [12]

CCOC(OCC)C(=O)c1ccccc1
inactive: [1] | [2] | [3] | [4] | [5] | [7] | [8] | [9] | [10] | [11] | [12]

FC(F)(F)C1(F)C(F)(F)C(F)(F)C(F)(F)C(F)(C(F)(F)F)C1(F)F (stereo not drawn)
inactive: [1] | [2] | [3] | [4] | [5] | [6] | [8] | [9] | [10] | [11] | [12]

Clc1ccc2c(Cl)ccnc2c1
inactive: [1] | [2] | [4] | [7] | [9] | [10] | [11] | [12]
active: [3] 57.3 µM | [5] 19.8 µM | [8] 65.6 µM

CCCCCc1ccc(O)cc1
inactive: [1] | [2] | [6] | [8] | [9] | [10] | [11] | [12]
active: [3] 33.4 µM | [4] 33 µM | [5] 15 µM

CCN(CC)CC
inactive: [1] | [2] | [3] | [4] | [5] | [6] | [8] | [9] | [10] | [11] | [12]

CCOCCOCC
inactive: [1] | [2] | [3] | [4] | [5] | [6] | [8] | [9] | [10] | [11] | [12]

O=C(F)C(F)(F)C(F)(F)C(F)(F)C(=O)F
inactive: [1] | [2] | [3] | [4] | [5] | [7] | [8] | [9] | [10] | [11] | [12]

NNC(=O)CCCCC(=O)NN
inactive: [1] | [2] | [3] | [4] | [5] | [6] | [8] | [9] | [10] | [11] | [12]

Cc1ccccc1OCC(=O)O
inactive: [1] | [2] | [3] | [4] | [5] | [6] | [8] | [9] | [10] | [11] | [12]

Oc1c(Cl)cc(Cl)cc1Sc1cc(Cl)cc(Cl)c1O
active: [8] 1.9 µM
inactive: [1] | [2] | [3] | [4] | [5] | [6] | [9] | [10] | [11] | [12]

Cc1ccc(C(=O)c2ccccc2)cc1
inactive: [1] | [2] | [4] | [5] | [6] | [8] | [9] | [10] | [11] | [12]
active: [3] 61.1 µM

Cc1cccc2c1ccc1ccccc12
inactive: [1] | [2] | [3] | [4] | [5] | [6] | [7] | [8] | [9] | [10] | [11] | [12]

CC=O
inactive: [1] | [2] | [3] | [4] | [5] | [7] | [8] | [9] | [10] | [11] | [12]

CCCC=O
inactive: [1] | [2] | [3] | [4] | [5] | [6] | [7] | [8] | [9] | [10] | [11] | [12]

Cc1cc(=O)oc2cc(O)ccc12
inactive: [1] | [2] | [3] | [4] | [5] | [6] | [7] | [8] | [10] | [11] | [12]

CCCCCCCCCCCCOC(=O)c1cc(O)c(O)c(O)c1
inactive: [1] | [2] | [3] | [5] | [8] | [9] | [10] | [12]
active: [4] 6.4 µM | [6] 11.1 µM | [11] 2.92 µM

c1ccc2c(c1)CCC2
inactive: [1] | [2] | [3] | [4] | [5] | [6] | [8] | [9] | [10] | [11] | [12]

O=C(O)C(F)(F)OC(F)(F)C(F)(F)OC(F)(F)C(F)(F)OC(F)(F)C(F)(F)C(F)(F)C(F)(F)F
active: [1] 37.7 µM and 27.1 µM | [4] 16.6 µM and 21.7 µM | [11] 89.1 µM
inactive: [2] | [3] | [5] | [6] | [8] | [9] | [10] | [11] | [12]
